# Results published in the supplement of paper PMC12282887.
# ± gives the standard deviation of the averaged measurements.
# Columns and labels:
# Assay in all cases: promoter activity interaction Z-score (Lux/OD deviation from empty-vector control); higher = stronger promoter induction by the compound
# [1] = system: E. coli BW25113 acrABp lux reporter
# Summary of the method: (§1)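 E. coli BW25113 luxCDABE reporter strains grew at 37°C in 40 µl LB Lennox in 384-well plates, with OD600 and luminescence read every 30 min for 12 h. After integration over 0–8 h for wild type or 1–9 h for deletion strains, wells under 10% of the median growth value were removed. Each score is the Z-transformed residual of growth-normalised luminescence fitted against a control.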
# [2] = system: E. coli BW25113 micFp lux reporter
# Summary of the method: as §1
# [3] = system: E. coli BW25113 ompFp lux reporter
# Summary of the method: as §1
# [4] = system: E. coli BW25113 robp lux reporter
# Summary of the method: as §1
# [5] = system: E. coli BW25113 soxSp lux reporter
# Summary of the method: as §1
# [6] = system: E. coli BW25113 tolCp lux reporter
# Summary of the method: as §1
# [7] = 13.3 µg/ml, genetic background: wild type
# [8] = 13.3 µg/ml, genetic background: ΔmarA
# [9] = 13.3 µg/ml, genetic background: Δrob
# [10] = 13.3 µg/ml, genetic background: ΔsoxS
# [11] = 26.6 µg/ml, genetic background: wild type
# [12] = 26.6 µg/ml, genetic background: ΔmarA
# [13] = 26.6 µg/ml, genetic background: Δrob
# [14] = 26.6 µg/ml, genetic background: ΔsoxS
# [15] = 53.2 µg/ml, genetic background: wild type
# [16] = 53.2 µg/ml, genetic background: ΔmarA
# [17] = 53.2 µg/ml, genetic background: Δrob
# [18] = 53.2 µg/ml, genetic background: ΔsoxS
# [19] = 106.3 µg/ml, genetic background: wild type
# [20] = 106.3 µg/ml, genetic background: ΔmarA
# [21] = 106.3 µg/ml, genetic background: Δrob
# [22] = 106.3 µg/ml, genetic background: ΔsoxS
smiles,measurement,setting,value
NCCc1c[nH]c2ccc(O)cc12 [Serotonine],promoter activity interaction Z-score,[1]; [7],-0.00265 ± 0.11
same,promoter activity interaction Z-score,[1]; [8],-0.788 ± 0.29
same,promoter activity interaction Z-score,[1]; [9],-0.254 ± 0.091
same,promoter activity interaction Z-score,[1]; [10],-0.249 ± 0.17
same,promoter activity interaction Z-score,[1]; [11],0.0217 ± 0.063
same,promoter activity interaction Z-score,[1]; [12],-0.85 ± 0.58
same,promoter activity interaction Z-score,[1]; [13],-0.276 ± 0.24
same,promoter activity interaction Z-score,[1]; [14],-0.0282 ± 0.36
same,promoter activity interaction Z-score,[1]; [15],-0.325 ± 0.06
same,promoter activity interaction Z-score,[1]; [16],-0.49 ± 0.22
same,promoter activity interaction Z-score,[1]; [17],-0.415 ± 0.17
same,promoter activity interaction Z-score,[1]; [18],-0.545 ± 0.3
same,promoter activity interaction Z-score,[1]; [19],0.00625 ± 0.31
same,promoter activity interaction Z-score,[1]; [20],-0.338 ± 0.23
same,promoter activity interaction Z-score,[1]; [21],-0.109 ± 0.092
same,promoter activity interaction Z-score,[1]; [22],-0.397 ± 0.11
same,promoter activity interaction Z-score,[2]; [7],-0.241 ± 0.065
same,promoter activity interaction Z-score,[2]; [8],-0.0379 ± 0.032
same,promoter activity interaction Z-score,[2]; [9],-0.00374 ± 0.19
same,promoter activity interaction Z-score,[2]; [10],-0.156 ± 0.27
same,promoter activity interaction Z-score,[2]; [11],0.00853 ± 0.19
same,promoter activity interaction Z-score,[2]; [12],0.0453 ± 0.21
same,promoter activity interaction Z-score,[2]; [13],0.0253 ± 0.12
same,promoter activity interaction Z-score,[2]; [14],-0.0552 ± 0.27
same,promoter activity interaction Z-score,[2]; [15],-0.712 ± 0.14
same,promoter activity interaction Z-score,[2]; [16],0.105 ± 0.08
same,promoter activity interaction Z-score,[2]; [17],-0.0954 ± 0.018
same,promoter activity interaction Z-score,[2]; [18],-0.396 ± 0.062
same,promoter activity interaction Z-score,[2]; [19],-0.289 ± 0.23
same,promoter activity interaction Z-score,[2]; [20],0.0717 ± 0.036
same,promoter activity interaction Z-score,[2]; [21],-0.13 ± 0.074
same,promoter activity interaction Z-score,[2]; [22],-0.339 ± 0.011
same,promoter activity interaction Z-score,[3]; [7],-0.556 ± 0.15
same,promoter activity interaction Z-score,[3]; [8],-0.881 ± 0.092
same,promoter activity interaction Z-score,[3]; [9],-0.716 ± 0.021
same,promoter activity interaction Z-score,[3]; [10],-0.309 ± 0.16
same,promoter activity interaction Z-score,[3]; [11],-0.212 ± 0.059
same,promoter activity interaction Z-score,[3]; [12],-0.69 ± 0.35
same,promoter activity interaction Z-score,[3]; [13],-1.16 ± 0.13
same,promoter activity interaction Z-score,[3]; [14],-0.158 ± 0.048
same,promoter activity interaction Z-score,[3]; [15],-0.996 ± 0.15
same,promoter activity interaction Z-score,[3]; [16],-0.794 ± 0.068
same,promoter activity interaction Z-score,[3]; [17],-0.999 ± 0.19
same,promoter activity interaction Z-score,[3]; [18],-0.802 ± 0.085
same,promoter activity interaction Z-score,[3]; [19],-0.733 ± 0.22
same,promoter activity interaction Z-score,[3]; [20],-0.818 ± 0.24
same,promoter activity interaction Z-score,[3]; [21],-0.632 ± 0.014
same,promoter activity interaction Z-score,[3]; [22],-0.689 ± 0.16
same,promoter activity interaction Z-score,[4]; [7],-0.357 ± 0.24
same,promoter activity interaction Z-score,[4]; [8],-0.786 ± 0.2
same,promoter activity interaction Z-score,[4]; [9],-0.355 ± 0.17
same,promoter activity interaction Z-score,[4]; [10],0.188 ± 0.045
same,promoter activity interaction Z-score,[4]; [11],0.207 ± 0.12
same,promoter activity interaction Z-score,[4]; [12],-0.465 ± 0.14
same,promoter activity interaction Z-score,[4]; [13],-0.388 ± 0.26
same,promoter activity interaction Z-score,[4]; [14],0.275 ± 0.77
same,promoter activity interaction Z-score,[4]; [15],-0.669 ± 0.27
same,promoter activity interaction Z-score,[4]; [16],-0.144 ± 0.64
same,promoter activity interaction Z-score,[4]; [17],-0.179 ± 0.34
same,promoter activity interaction Z-score,[4]; [18],-0.554 ± 0.4
same,promoter activity interaction Z-score,[4]; [19],0.176 ± 0.072
same,promoter activity interaction Z-score,[4]; [20],0.574 ± 0.46
same,promoter activity interaction Z-score,[4]; [21],0.0481 ± 0.46
same,promoter activity interaction Z-score,[4]; [22],-0.714 ± 0.32
same,promoter activity interaction Z-score,[5]; [7],-0.18 ± 0.0085
same,promoter activity interaction Z-score,[5]; [8],-0.19 ± 0.0051
same,promoter activity interaction Z-score,[5]; [9],-0.045 ± 0.2
same,promoter activity interaction Z-score,[5]; [10],-0.24 ± 0.11
same,promoter activity interaction Z-score,[5]; [11],-0.101 ± 0.061
same,promoter activity interaction Z-score,[5]; [12],-0.181 ± 0.093
same,promoter activity interaction Z-score,[5]; [13],-0.254 ± 0.35
same,promoter activity interaction Z-score,[5]; [14],-0.331 ± 0.17
same,promoter activity interaction Z-score,[5]; [15],-0.456 ± 0.097
same,promoter activity interaction Z-score,[5]; [16],-0.276 ± 0.14
same,promoter activity interaction Z-score,[5]; [17],-0.264 ± 0.11
same,promoter activity interaction Z-score,[5]; [18],-0.531 ± 0.027
same,promoter activity interaction Z-score,[5]; [19],-0.199 ± 0.16
same,promoter activity interaction Z-score,[5]; [20],-0.243 ± 0.18
same,promoter activity interaction Z-score,[5]; [21],-0.285 ± 0.11
same,promoter activity interaction Z-score,[5]; [22],-0.676 ± 0.071
same,promoter activity interaction Z-score,[6]; [7],-0.64 ± 0.46
same,promoter activity interaction Z-score,[6]; [8],-0.135 ± 0.24
same,promoter activity interaction Z-score,[6]; [9],0.259 ± 1.6
same,promoter activity interaction Z-score,[6]; [10],-0.321 ± 0.043
same,promoter activity interaction Z-score,[6]; [11],0.564 ± 0.026
same,promoter activity interaction Z-score,[6]; [12],-0.00904 ± 0.37
same,promoter activity interaction Z-score,[6]; [13],-0.3 ± 0.55
same,promoter activity interaction Z-score,[6]; [14],0.737 ± 0.3
same,promoter activity interaction Z-score,[6]; [15],-0.749 ± 0.61
same,promoter activity interaction Z-score,[6]; [16],-0.0593 ± 0.84
same,promoter activity interaction Z-score,[6]; [17],-0.236 ± 1.2
same,promoter activity interaction Z-score,[6]; [18],-0.229 ± 1.1
same,promoter activity interaction Z-score,[6]; [19],-0.235 ± 0.56
same,promoter activity interaction Z-score,[6]; [20],0.575 ± 0.063
same,promoter activity interaction Z-score,[6]; [21],-0.637 ± 0.9
same,promoter activity interaction Z-score,[6]; [22],-0.781 ± 0.14
